Where “and” joins values, the source holds several entries; their conditions need not be identical. Equal entries are not always repeated. Results filed as inconclusive are left out. A structure can be active in one record and inactive in another. Calls of active or inactive are those of the source. Unless noted, calls come from the whole dose curve; as a rule, active = well fitted curve in the direction sought with a large enough effect; inconclusive = small, poorly fitted or top-dose-only effect, or another doubt; inactive = no such curve, though single readings can be large; an effect the other way counts as inactive or inconclusive.
Tests used:
[1] = molecular target: Calcium and integrin-binding protein 1 (Homo sapiens) (UniProt Q99828); assay: Primary qHTS for Identification of Calcium Integrin Binding Protein 1 (CIB1) Competitor (AID 1508620);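 note: GST tagged CIB1 binding a fluorescein labelled alphaIIb integrin peptide tracer; top concentration of the series differs between compounds; % is set by controls: 0 for no effect and ±100 for the full control effect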
Summary of the method: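 CIB1-GST (1 uM final) and compound incubated 15 min at room temperature before adding FITC-alphaIIb peptide tracer (100 nM final). Competition for binding read by fluorescence polarization (ex 480, em 540) after another 15 min at room temperature.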

[2] = molecular target: Cytochrome P450 2D6 (Homo sapiens) (UniProt P10635); assay: Cytochrome P450 family 2 subfamily D member 6 (CYP2D6) small molecule antagonists: luciferase biochemical (cell-free) qHTS assay (AID 1645840; active = well fitted curve in the direction sought with a large enough effect in the repeat runs; an effect the other way counts as inactive or inconclusive; note: nearly all actives have a fitted effect of over 55% in size; note: potency is the fitted concentration of half-maximal effect; for activity change, negative = inhibition: % is set by controls: 0 for no effect and ±100 for the full control effect)
Summary of the method: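 P450-Glo CYP2D6 system: proluciferin substrate converted by enzyme to luciferin, read by luminescence proportional to activity. Enzyme-substrate mix with compound 10 min at room temperature, then NADPH regeneration 1 h before detection reagent.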

[3] = molecular target: Cytochrome P450 2C9 (Homo sapiens) (UniProt P11712); assay: Cytochrome P450 family 2 subfamily C member 9 (CYP2C9) small molecule antagonists: luciferase biochemical (cell-free) qHTS assay (AID 1645842; active = well fitted curve in the direction sought with a large enough effect in the repeat runs; an effect the other way counts as inactive or inconclusive; note: nearly all actives have a fitted effect of over 55% in size; note: potency is the fitted concentration of half-maximal effect; for activity change, negative = inhibition: % is set by controls: 0 for no effect and ±100 for the full control effect)
Summary of the method: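 P450-Glo CYP2C9 system: proluciferin substrate with enzyme in mix containing 0.4% BSA, 10 min at room temperature, then NADPH regeneration solution added and incubated 1 h at 37C. Detection reagent stopped reaction; luminescence read after 20 min as RLU.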

[4] = Primary qHTS for inhibitors of nuclear receptor binding SET domain protein 2 (NSD2) in an isogenic RCH-ACV NSD2 p.E1099K mutant (9B) (AID 1645876); note: nearly all actives have a fitted effect of over 70% in size; note: potency is the fitted concentration of half-maximal effect
[5] = Primary qHTS for inhibitors of nuclear receptor binding SET domain protein 2 (NSD2) in an RCH-ACV wild type WT cells (2C) (AID 1645877); note: nearly all actives have a fitted effect of over 70% in size; note: potency is the fitted concentration of half-maximal effect
[6] = molecular target: Catechol O-methyltransferase (Homo sapiens) (UniProt P21964); assay: Confirmatory Screen for Target Class Profiling of Small Molecule Inhibitors of Methyltransferases (AID 1745852; calls by dose curve; note: potency is the fitted concentration of half-maximal effect; for activity change, negative = inhibition: % is set by controls: 0 for no effect and ±100 for the full control effect); conditions: MTase-Glo luminescence, SAH detection, recombinant enzyme; measured here: COMT max response; stronger effect = lower value
[7] = molecular target: Guanidinoacetate N-methyltransferase (Homo sapiens) (UniProt Q14353); assay: as above; conditions: activity change, negative = inhibition: at 57.3 µM (top of the series) unless noted
[8] = molecular target: Nicotinamide N-methyltransferase (Homo sapiens) (UniProt P40261); assay: as above; conditions: MTase-Glo luminescence, SAH detection, recombinant enzyme; measured here: NNMT max response; stronger effect = lower value
[9] = molecular target: Phenylethanolamine N-methyltransferase (Homo sapiens) (UniProt P11086); assay: as above; conditions: MTase-Glo luminescence, SAH detection, recombinant enzyme; measured here: PNMT max response; stronger effect = lower value
[10] = NCATS anti-infectives library activity on the primary C. elegans qHTS viability assay (AID 1745855; calls by dose curve; note: potency is the fitted concentration of half-maximal effect)
Description: Assay Development and Screening Technology Laboratory (ADST)
National Center for Advancing Translational Sciences (NCATS), Rockville, MD
National Institute of Health (NIH), Bethesda, Maryland
Caenorhabditis elegans has helped elucidate the evolutionarily conserved genetics underlying pathways and cellular processes implicated in human disease and may be ideally positioned to reveal novel pharmacological properties of exiting drugs. The organism's short life cycle and microscopic size is applicable to the technical requirements of high-throughput screening. Here a quantitative high-throughput screening (qHTS)-based forward chemical biology platform has been developed using C. elegans. 384-well microtiter plate laser scanning cytometry was used in the rapid detection and quantification of the fluorescent protein-encoded phenotype to score worm viability. In a proof-of-concept study, the pharmacological qHTS profile obtained from a library of 643 anti-infective compounds.
1. Inglese, J., Auld, D. S., Jadhav, A., Johnson, R. L., Simeonov, A., Yasgar, A., Zheng, W., and Austin, C. P. (2006) Quantitative high-throughput screening: A titration-based approach that efficiently identifies biological activities in large chemical libraries, P Natl Acad Sci USA 103, 11473-11478.
2. Auld, D. S., Johnson, R. L., Zhang, Y. Q., Veith, H., Jadhav, A., Yasgar, A., Simeonov, A., Zheng, W., Martinez, E. D., Westwick, J. K., Austin, C. P., and Inglese, J. (2006) Fluorescent protein-based cellular assays analyzed by laser-scanning microplate cytometry in 1536-well plate format, Method Enzymol 414, 566-589.
3. Zuck, P., Lao, Z., Skwish, S., Glickman, J. F., Yang, K., Burbaum, J., and Inglese, J. (1999) Ligand-receptor binding measured by laser-scanning imaging, Proc Natl Acad Sci U S A 96, 11122-11127.
PROTOCOL TABLE (as described by Inglese J, Shamu CE and Guy RK. 2007)
SEQUENCE No. (e.g., 1, 2, 3, etc.); […] (e.g., C. elegans, Compounds, Incubation, Read, etc.); VALUE and DESCRIPTION.
1. C. elegans. Mixed population of OP50 E. coli fed PE254-GFP-FLuc C. elegans collected, bleached, and axenized eggs hatched overnight at 21 °C with 65 RPM shaking in M9 buffer.
2. Compounds. Library compounds, levamisole toxicity control and DMSO vehicle control added at 250 nL per well to 21 assay ready 384-well Greiner uClear plates and two DMSO control plates, transferred by Echo acoustic dispenser.
3. Media. Add 30 uL per well strained TOP10 E. coli capsules diluted to OD600 = 0.85 in S medium to 23 assay ready 384-well Greiner uClear plates.
4. C. elegans. Add 10 synchronized L1 worms per 30 uL per well to 23 assay ready 384-well Greiner uClear plates with bacterial capsules and compounds.
5. Detector. Worm GFP fluorescence measured on an Acumen eX3 laser cytometer within 2 hr of plating with settings as follows: Scan 1: Ex laser 488 nm; Detection Channel: Green, Voltage = 400, Sensitivity = 2, Trigger; Default reader settings; Data gated on perimeter, area, and peak intensity of detected objects.
6. Incubation. C. elegans grown in 384-well plates with bacterial capsules and compounds at 21 °C with 65 RPM shaking for 7 days.
7. Detector. C. elegans GFP fluorescence measured on an Acumen eX3 laser cytometer at day 0, 3 and day 7 with the following settings: Scan 1: Ex laser 488 nm; Detection Channel: Green, Voltage = 400, Sensitivity = 2, Trigger; Default reader settings; Data gated on perimeter, area, and peak intensity of detected objects. […]

Chain of Catechol O-methyltransferase (Homo sapiens) (P21964 whole entry, looked up): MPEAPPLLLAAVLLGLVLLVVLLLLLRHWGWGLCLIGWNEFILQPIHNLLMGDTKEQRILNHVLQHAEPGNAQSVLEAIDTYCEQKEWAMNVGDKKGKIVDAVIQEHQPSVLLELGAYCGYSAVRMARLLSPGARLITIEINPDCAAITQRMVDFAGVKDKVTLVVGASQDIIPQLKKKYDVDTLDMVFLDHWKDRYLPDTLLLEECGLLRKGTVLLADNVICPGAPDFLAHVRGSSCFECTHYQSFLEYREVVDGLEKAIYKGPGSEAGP
Chain of Cytochrome P450 2C9 (Homo sapiens) (P11712 whole entry, looked up): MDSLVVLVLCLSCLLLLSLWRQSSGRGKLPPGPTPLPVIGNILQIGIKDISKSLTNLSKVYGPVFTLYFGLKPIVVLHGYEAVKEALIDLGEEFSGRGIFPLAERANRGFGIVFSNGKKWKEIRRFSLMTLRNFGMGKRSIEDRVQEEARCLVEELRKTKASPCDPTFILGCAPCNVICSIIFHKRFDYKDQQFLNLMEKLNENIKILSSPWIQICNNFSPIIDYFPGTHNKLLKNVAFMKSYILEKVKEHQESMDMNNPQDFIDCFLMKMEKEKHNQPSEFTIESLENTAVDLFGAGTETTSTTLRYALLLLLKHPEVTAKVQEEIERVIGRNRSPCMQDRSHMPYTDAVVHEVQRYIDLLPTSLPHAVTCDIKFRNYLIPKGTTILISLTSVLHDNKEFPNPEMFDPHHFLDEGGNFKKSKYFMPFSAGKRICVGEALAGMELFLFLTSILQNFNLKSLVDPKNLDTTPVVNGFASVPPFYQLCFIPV
Chain of Cytochrome P450 2D6 (Homo sapiens) (P10635 whole entry, looked up): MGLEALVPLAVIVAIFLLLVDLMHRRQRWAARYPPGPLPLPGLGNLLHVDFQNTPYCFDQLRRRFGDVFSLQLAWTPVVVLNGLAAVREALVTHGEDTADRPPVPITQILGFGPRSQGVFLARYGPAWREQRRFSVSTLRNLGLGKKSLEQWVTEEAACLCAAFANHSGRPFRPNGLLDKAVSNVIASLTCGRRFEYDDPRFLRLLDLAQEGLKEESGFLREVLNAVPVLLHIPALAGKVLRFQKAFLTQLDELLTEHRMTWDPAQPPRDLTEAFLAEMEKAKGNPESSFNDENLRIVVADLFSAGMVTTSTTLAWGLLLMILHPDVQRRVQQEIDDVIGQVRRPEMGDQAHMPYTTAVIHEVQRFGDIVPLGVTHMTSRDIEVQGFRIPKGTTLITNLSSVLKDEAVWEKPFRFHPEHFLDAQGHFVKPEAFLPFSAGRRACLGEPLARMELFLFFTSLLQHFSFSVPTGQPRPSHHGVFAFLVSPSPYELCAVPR
Chain of Nicotinamide N-methyltransferase (Homo sapiens) (P40261 whole entry, looked up): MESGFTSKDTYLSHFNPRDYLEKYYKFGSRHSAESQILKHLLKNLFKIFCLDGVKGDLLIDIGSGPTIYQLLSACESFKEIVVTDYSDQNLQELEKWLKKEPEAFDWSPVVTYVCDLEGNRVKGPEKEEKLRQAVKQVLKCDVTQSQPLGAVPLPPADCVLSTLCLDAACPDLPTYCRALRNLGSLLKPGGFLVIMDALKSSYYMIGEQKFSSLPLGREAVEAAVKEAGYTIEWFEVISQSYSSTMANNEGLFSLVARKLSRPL
Chain of Calcium and integrin-binding protein 1 (Homo sapiens) (Q99828 whole entry, looked up): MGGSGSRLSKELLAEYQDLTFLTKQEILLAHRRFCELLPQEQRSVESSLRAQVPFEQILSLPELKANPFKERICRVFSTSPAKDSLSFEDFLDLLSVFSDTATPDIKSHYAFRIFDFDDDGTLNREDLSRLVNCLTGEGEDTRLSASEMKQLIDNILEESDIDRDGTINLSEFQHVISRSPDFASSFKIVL
Chain of Phenylethanolamine N-methyltransferase (Homo sapiens) (P11086 whole entry, looked up): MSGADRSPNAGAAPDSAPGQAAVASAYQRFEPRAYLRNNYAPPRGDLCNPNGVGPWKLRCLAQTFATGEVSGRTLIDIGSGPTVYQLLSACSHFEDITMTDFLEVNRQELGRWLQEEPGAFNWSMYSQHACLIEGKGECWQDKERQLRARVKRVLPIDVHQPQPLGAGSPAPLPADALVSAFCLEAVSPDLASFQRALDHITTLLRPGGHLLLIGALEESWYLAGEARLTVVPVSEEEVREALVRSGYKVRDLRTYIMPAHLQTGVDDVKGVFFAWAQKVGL

| SMILES | Potency [1] | Potency [2] | Potency [3] | Potency [4] | Potency [5] | activity [6] | Potency [7] | activity [8] | activity [9] | activity change, negative = inhibition [7] | Potency [10] |
| --- | --- | --- | --- | --- | --- | --- | --- | --- | --- | --- | --- |
| CC(C)[C@@](C)(O)[C@@H]1CN(c2nc(-c3[nH]nc4ncccc34)c(F)cc2Cl)CCN1 | inactive | 849 nM (active) | 12000 nM (active) | 6.49 µM (active) | 4.59 µM (active) | -69% | 27100 nM (active) | -56.9% | -65.1% | – | – |
| COc1cc(NC(=O)Nc2cccc(CNC(=O)O[C@H]3CCOC3)c2)ccc1-c1cnco1 | inactive | 338 nM (active) | 37.9 nM (active) | 0.459 µM (active) | 0.728 µM (active) | -5.78% | – | -9.19% | -5.11% | -0.888% | – |
| Nc1ccc(-c2cccc3c(=O)cc(N4CCOCC4)oc23)cc1 | inactive | inactive | – | 1.63 µM (active) | 1.83 µM (active) | – | – | – | – | – | – |
| CCOCCn1nc(CC)c2nc(N3CCC(C(=O)O)CC3)nc(Nc3cc(C)ccn3)c21 | inactive | inactive | – | inactive | inactive | – | – | – | – | – | – |
| COc1cccc(-c2cc(NCc3ccc4c(c3)OCO4)nc(N)n2)c1 | inactive | 756 nM (active) | 2680 nM (active) | 0.205 µM (active) | 0.163 µM (active) | -1.69% | – | -16.1% | -2.8% | 0% | – |
| CN(CCc1ccc(Nc2ncc(-c3cccnc3)s2)cc1)Cc1ccccc1 | inactive | 1200 nM (active) | 12000 nM (active) | 8.17 µM (active) | 9.16 µM (active) | -0.695% | – | -47.4% | -13.5% | 0% | – |
| N#Cc1ccc(-c2cnc3[nH]cc(NC(=O)c4cccnc4)c3c2)cc1 | inactive | inactive | 2680 nM (active) | 7.28 µM (active) | 5.15 µM (active) | 1.05% | inactive | 2.51% | -6.92% | – | – |
| CCS(=O)(=O)N1CCN(c2ccc(Nc3ncc(C(N)=O)c(NC4CC4)n3)cc2)CC1 | inactive | inactive | 19000 nM (active) | 230 nM (active) and 417 nM (active) | 258 nM (active) and 417 nM (active) | -6.02% | – | -70.8% | -8.46% | 0% | – |
| C=C(F)c1sc(CNCCCNc2cc(=O)c3ccccc3[nH]2)c(C)c1Br | inactive | 1070 nM (active) | 2130 nM (active) | – | – | -1.13% | – | -33.7% | -2.47% | -1.39% | – |
| O=C(O)c1cc(-c2c(-c3ccccc3)nn3ccccc23)n[nH]c1=O | inactive | inactive | – | inactive | – | – | – | – | – | – | – |
| C[C@@H]1COCCN1c1cc(C2(S(C)(=O)=O)CC2)nc(-c2cccc3[nH]ccc23)n1 | inactive | inactive | – | 0.515 µM (active) | 0.459 µM (active) | – | – | – | – | – | – |
| CC1(c2nc3c(C(N)=O)cccc3[nH]2)CCCN1 (stereo not drawn) | inactive | inactive | – | inactive | – | – | – | – | – | – | – |
| Cc1cccc(Oc2cnc(=O)[nH]c2)c1 | inactive | inactive | – | inactive | inactive | – | – | – | – | – | – |
| Cc1cc(C(=O)N2Cc3cnn(C)c3Nc3ccccc32)ccc1CNC(=O)N1CCC[C@H]1C(=S)N1CCCN(C)CC1 | inactive | inactive | – | inactive | – | – | – | – | – | – | – |
| CCOCc1cc(OC)c(-c2ccc(C[C@H](NC(=O)c3c(F)cccc3F)C(=O)O)cc2)c(OC)c1 | inactive | inactive | – | inactive | inactive | – | – | – | – | – | – |
| CC1(C)CCC(C)(C)c2cc(C3(c4ccc(C(=O)O)cc4)OCCO3)ccc21 | inactive | inactive | – | inactive | inactive | – | – | – | – | – | – |
| Cc1cc(C)c(Nc2ccnc(Nc3ccc(C#N)cc3)n2)c(C)c1 | inactive | 10700 nM (active) | 3790 nM (active) | 4.09 µM (active) | 4.09 µM (active) | – | – | – | – | – | 5150 nM (active) |
| CCN1CCN(Cc2ccc(NC(=O)Nc3ccc(Oc4cc(NC)ncn4)cc3)cc2C(F)(F)F)CC1 | inactive | 10700 nM (active) | inactive | 3.65 µM (active) and 2.35 µM (active) | 3.65 µM (active) and 2.35 µM (active) | -1.25% | – | -7.66% | -2.63% | 0% | – |
| CNC(=O)c1cccc(-c2ccc3c(N4CCOC[C@@H]4C)nc(N4CCOC[C@@H]4C)nc3n2)c1 | inactive | inactive and 15.1 µM (active) | – | 129 nM (active) and 326 nM (active) and 148 nM (active) | 230 nM (active) and 326 nM (active) and 296 nM (active) | – | – | – | – | – | – |
| Cc1[nH]c2ccccc2c1CCNC(=O)c1ccccc1F | inactive | 21300 nM (active) | – | inactive | inactive | – | – | – | – | – | – |
| C=CC(=O)Nc1cccc(CN2C(=O)N(c3c(Cl)c(OC)cc(OC)c3Cl)Cc3cnc(NCCCCN(CC)CC)nc32)c1 | inactive | 21300 nM (active) | – | 2.05 µM (active) | 2.58 µM (active) | – | – | – | – | – | – |
| CN(C)CC1CCOC1(c1ccccc1)c1ccccc1 (stereo not drawn) | inactive | 2240 nM (active) | – | inactive | inactive | – | – | – | – | – | – |
| O=C(O)[C@H](Cc1ccc(Nc2nccc3ccncc23)cc1)NC1=C(Br)C(=O)C12CCCCC2 | inactive | inactive | – | inactive | inactive | – | – | – | – | – | – |
| Cc1nc2sc(C(=O)NCc3ccncc3)c(N)c2c(C)c1Cl | inactive | 2390 nM (active) | – | inactive | inactive | – | – | – | – | – | – |
